From ChEMBL document CHEMBL1157539, “Thousands of chemical starting points for antimalarial lead identification” (Nature, 2010) come the findings set out here.

SMILES strings stand for the structures.

The experiment concerns Plasmodium falciparum. Kind of experiment: GSK_TCMDC: Inhibition of Plasmodium falciparum 3D7 in whole red blood cells, using parasite LDH activity as an index of growth. Test compounds present at 2uM. Format: functional.
For the compound `COc1ccc(NC(=O)c2ccc(-c3ccc(-c4cccnc4)cc3)c(C)c2)cc1OCCN(C)C.Cl`, the Inhibition (in general, the share of the control response that was lost under treatment) came out at 99%.
The same measure for `O=C(O)C(F)(F)F.O=[N+]([O-])c1cccc(CNCC2CCN(Cc3ccc(-c4ccccc4)cc3)CC2)c1`: 100%.
The same measure for `COc1cc(C(=O)NC2CCN(Cc3ccccc3)CC2)ccc1-c1nc2cc(Cl)c(Cl)cc2[nH]1`: 100%; for `CC(C)C1CCc2nc(N)nc(N)c2C1.Cl` (stereo not given): 95%; for `Cc1cccc(CNc2nccc3[nH]c4ccccc4c23)c1.O=C(O)C(F)(F)F`: 92%.
The same measure for `NCCCNc1nc(Nc2cccc(C(N)=O)c2)c2c(=O)[nH]ccc2n1.O=C(O)C(F)(F)F`: 99%; for `CC(=O)N[C@H](C(=O)Nc1cccc(-c2ccc(-c3nc4cccc(C)c4[nH]3)s2)c1)C(C)C`: 93%.
Compound `Cc1cc(NC(=O)NCCN2CCC(NC(=O)c3ccc(C(F)(F)F)cc3)CC2)c2ccccc2n1.O=C(O)C(F)(F)F` gave an Inhibition of 98%.
The same measure for `Cc1nnsc1C(=O)Nc1ccc(-c2ccc(-c3nc4ccccc4[nH]3)s2)cc1`: 92%; for `O=C(Nc1ccc(-c2cccc(-c3nc4cc(C(F)(F)F)ccc4[nH]3)c2)cc1)c1cccnc1`: 100%; for `CN1CCC(NCc2cccc(-c3ccc(S(=O)(=O)NCCc4ccccn4)cc3)c2)CC1.O=C(O)C(F)(F)F`: 95%.
The same measure for `CCC(C)CN1CCN(c2ccc(NC(=O)c3cccs3)cc2)C(C)C1.O=C(O)C(F)(F)F` (stereo not given): 95%; for `O=C(CC(=O)Nc1cc(Cl)cc(Cl)c1)Nc1cc(Cl)cc(Cl)c1`: 95%; for `COc1ccc(C(=O)Nc2ccc3nc(N4CCCCC4)cc(C)c3c2)cc1[N+](=O)[O-]`: 96%.
On to `CCN(CC)CCN(Cc1ccc(-c2ccc(C(F)(F)F)cc2)cc1)C(=O)c1ccc(-c2ccc(NC(=O)OC)cc2C)cc1`, for which the Inhibition is 93%.
The same measure for `O=C(O)C(F)(F)F.O=C1CCCN1CCCNCc1ccc(-c2cccc(-c3nc4cc(F)ccc4[nH]3)c2)cc1`: 100%; for `O=C(/C=C/c1cccc2ccccc12)NCCCCCN1CCC(c2c[nH]c3ccccc23)CC1`: 92%.
Take `CCN(CC)CCN(Cc1ccc(-c2ccc(C(F)(F)F)cc2)cc1)C(=O)Cn1c(SCc2ccc(F)cc2)nc(=O)c2sccc21.O=C(O)C(O)C(O)C(=O)O`: the Inhibition is 100%.
The same measure for `COc1cc(NC(=O)c2sc(-c3ccc(Cl)cc3)cc2NC(=O)c2cccnc2)ccc1OCCN1CCCC1`: 94%.
The same measure for `O=C(Nc1cc(F)cc(F)c1)N1CCOC(CCN2CCC(c3ccccc3)CC2)(c2ccc(Cl)c(Cl)c2)C1` (stereo not given): 91%.
Take `OC(CN1CCN(C2CCCCC2)CC1)Cn1c2ccccc2c2cc(Br)ccc21` (stereo not given): the Inhibition is on record as 97%.
For `CCCCCN1CCC(NS(=O)(=O)c2cccc(C(=O)Nc3ccc(C(F)(F)F)cc3)c2)C1.O=C(O)C(F)(F)F` (stereo not given), the Inhibition is 95%.
For the compound `O=C(c1ccc(-c2ccc(-c3nc4cc(C(F)(F)F)ccc4[nH]3)s2)cc1)N1CCCCC1CN1CCC(O)C1` (stereo not given), the Inhibition was found to be 92%.
`Cc1ccc(Nc2nc(N)c3ccccc3n2)cc1.Cl` had an Inhibition of 94%.
Regarding `COc1ccc2nccc([C@@H](O)CN3CCC(NCC(=O)Nc4cc(F)cc(F)c4)CC3)c2n1.O=C(O)C(=O)O`, the Inhibition came to 89%.
The same measure for `CC1CCC(NCc2c(O)ccc3ccccc23)CC1.Cl` (stereo not given): 95%; for `Cc1ccc(N(CCC(=N)N)Cc2ccccc2)cc1.Cl`: 96%; for `Cc1cccc(-c2nc3[nH]c(=O)cc(NC(=O)C(C)C)n3n2)c1`: 96%.
In the case of `O=C(Nc1ccc(F)c(C(F)(F)F)c1)N[C@H]1CCN(CCCCCNC(=O)C2CC2c2ccc(Cl)c(Cl)c2)C1` (stereo not given in full), the Inhibition is 90%.
The same measure for `Nc1ncnc2cc(-c3cccc(S(N)(=O)=O)c3)sc12`: 98%; for `CCCCCCN1CCCN(Cc2ccc(C(=O)Nc3ccc(C(C)C)cc3)cc2)CC1.O=C(O)C(F)(F)F`: 93%.
The same measure for `COc1ccc(N2C(N)=NC(N)=NC2(C)C)cc1OC.Cl`: 95%; for `CCOc1ccc(NC(=O)c2ccc(CN3CCCN(Cc4cccc(O)c4)CC3)cc2)cc1.O=C(O)C(F)(F)F`: 85%; for `CCOc1ccc2[nH]c(C)cc(=NN=Cc3ccc(Cl)cc3)c2c1`: 100%.
For `COc1cc2nc(NCCn3cccn3)nc(NCCc3ccccc3)c2cc1OC`, the Inhibition is reported as 100%.
`COc1ccc(-c2cccc(NC(=O)c3cccc(Cl)c3)c2)cc1CN1CCCN(C)CC1.O=C(O)C(F)(F)F` returned an Inhibition of 100%.
The same measure for `Cc1ccccc1-c1nc2c(CN3CCC(O)(c4ccccc4)CC3)c(O)ccc2[nH]1`: 92%; for `COc1ccc(F)cc1-c1ccc(C(=O)N2CCCN(c3ccc(C#N)cn3)CC2)cc1`: 99%.
`COc1ccc2cc(-c3nc(-c4c(Cl)cccc4Cl)[nH]c3-c3ccnc(NCCC4CCCN4C)c3)ccc2c1.O=C(O)C(F)(F)F` (stereo not given) yielded an Inhibition of 100%.
With `O=C(Nc1cccc2ccccc12)N1CCC(NS(=O)(=O)c2cccc(C(F)(F)F)c2)CC1`, the Inhibition was determined as 95%.
